# Tg IFNy HTS – inhibitors of Toxoplasma gondii growth with IFN-gamma | 69,000 compounds, 3.8% hits | activity change, negative = inhibition, % (no concentration beside the values) | AID 1259416 | Toxoplasma gondii growth in IFN-gamma-treated host cells; hits give low values; in the data active = activity change below about -70%, passing the limit was not always enough;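 also: host cells are HeLa cells infected with Toxoplasma gondii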
# * = called active by the depositor; i = inactive; ! = a repeat was not active. This is one part of a sample in which hits are shown more often than they occur.
SMILES,Tg IFNy HTS
O=C(c1cccc(F)c1)N1C[C@H]2CCCN(S(=O)(=O)c3ccc(Cl)s3)[C@H]2C1,-20
Nc1ncccc1CN1CCCC(CCc2ccc(F)cc2)C1 (stereo not drawn),0
Cc1oc(-c2ccc(C(=O)NCCN3CCCC3)cc2)nc1CN1CCN(c2ccccc2)CC1,-76*
O=C(c1cc2ccccc2[nH]1)N1CCC(c2[nH]ncc2Cc2ccccc2)CC1,-12
COCCN1CCCn2c(nc(Cn3cncn3)cc2=O)C1,2
Cc1ccc2nc(NC(=O)C3CCN(S(=O)(=O)c4ccc5[nH]c(=O)ccc5c4)CC3)sc2c1,36
Clc1ccc(-c2nc(NC3CCCC3)c3ccccc3n2)cc1,55
C[C@@]1(O)CCN(c2ccc(C(F)(F)F)cn2)C[C@@H]1Cc1ccccc1,-17
CCCCn1c(SCC(=O)Nc2nc(C)cs2)nnc1-c1ccncc1,-7
CC(=O)Oc1ccc2c(c1)CCC1C2=CCC2(C)C(OC(C)=O)CCC12 (stereo not drawn),-92*
COc1ccc(-c2ccc(-n3cnnc3)nc2C)cn1,-88*
CCN1c2ccc(F)cc2C(=O)NC12CCN(C(=O)c1cccc(OC)c1)CC2,65
COc1cc2c(c(OC)c1OC)-c1ccc(OC)c(=O)cc1[C@@H](NC(C)=O)CC2,-72*!
CCOc1cc2ncc(C#N)c(Nc3ccc(F)c(Cl)c3)c2cc1NC(=O)/C=C/CN(C)C,-77*
COc1cc(-c2nc(CN3CCOCC3)c(C)o2)cc2c1OCO2,88
c1csc(-c2cc(NC3CCNCC3)nc3[nH]ccc23)n1,-56
C[C@H](CO)N1C[C@H](C)[C@@H](CN(C)C(=O)[C@H](Cc2ccccc2)N(C)C)OCc2ccccc2-c2c(n(C)c3ccccc23)C1=O,33
O=C(Nc1ccccc1)c1cc([N+](=O)[O-])ccc1Cl,14
COc1ccccc1N1CCN(C(=O)c2cccs2)CC1,7
COc1cccc(OC(C)C(=O)NCc2cccc(-c3nn(C)cc3-c3ccncc3)c2)c1 (stereo not drawn),-114*
COc1ccc(-c2nc(Cn3nnc(-c4nc(-c5ccc6c(c5)OCO6)no4)c3C)c(C)o2)cc1,6
CCS(=O)(=O)N1CCc2cc(OC)c(OC)cc2C1c1ccc(OC)c(OC)c1 (stereo not drawn),36
CC1CCCCN1CCNS(=O)(=O)c1cc(-c2nc(C(C)(C)C)cs2)cs1 (stereo not drawn),-24
Cc1nc(-c2ccc(F)cc2)sc1CCNC(=O)c1cccc(C(F)(F)F)c1,-74*
CCc1nc(OCC(=O)Nc2cc(C)cc(C)c2)c2ccccc2n1,-6
SMILES,Tg IFNy HTS
Cc1cccc(Nc2nc(C(=O)Nc3ccccc3C(F)(F)F)nc3ccccc23)c1,-5
CN(C)c1ccc(CNC(=O)CN2C(=O)CCc3cc(S(=O)(=O)N4CCCCC4)ccc32)cc1,35
Fc1cc(Oc2ccc(C(F)(F)F)cn2)cc(F)c1CN1CCCC1,51
CN1CCCC1CCNC(=O)CC(=O)Nc1ccc(F)c(Cl)c1 (stereo not drawn),-47
CN1CCN(c2ncnc3ccc(-c4cccc(-c5ccn[nH]5)c4)cc23)CC1,-79*
Cc1cccc(CN2C[C@H]3[C@H](C(=O)N(C)C)CCS(=O)(=O)[C@H]3C2)c1,-47
COCC(=O)Nc1ccc(-c2nc(Cn3nc(C)c(C)c3C)c(C)o2)cc1,60
C=C[C@H]1CN2CC[C@H]1C[C@@H]2[C@H](O)c1ccnc2ccc(OC)cc12,-16
CCN1c2cc(C)ccc2-n2cccc2C12CCN(C(=O)NCc1ccco1)CC2,42
Cc1ccoc1C(=O)N1CCn2c(C(N)=O)cnc2C1,4
O=C(NC1CC1)C1CCN(C2CCN(c3ncnc4nc[nH]c34)CC2)CC1,-2
CCOc1cc(C(=O)Nc2ccc3c(c2)CCC(=O)N3)cc(OCC)c1OCC,9
COc1ccc2[nH]cc(CCN3CC(C(=O)Nc4cc(C)cc(C)c4)CC3=O)c2c1 (stereo not drawn),312
Cc1cncc(C(=O)N2CCCn3nnc(CN4CCCCC4)c3C2)c1,-7
Cn1cccc1C(=O)N1CCC2(CCC(=O)N2Cc2ccncc2)CC1,-1
O=C(ONC(=O)c1ccco1)c1ccc(Cl)cc1,44
Cc1ccc(-n2c(SCc3nc(-c4ccccc4Cl)oc3C)nc3c(=O)[nH]cnc32)cc1,-35
N#Cc1ccc(OC[C@@]23COC[C@H]2CN(C(=O)c2ccoc2)C3)nc1,3
CN(C)c1ncc(-c2nccn2C2CCN(Cc3ccccn3)CC2)cn1,10
O=S(=O)(NCc1ccccc1)NC1CCN(CC2CCCO2)CC1 (stereo not drawn),-2
Cc1cccc(NC(=O)C(=O)NCCc2sc(-c3ccccc3)nc2C)c1,-36
CSc1ccc(C2c3[nH]c4ccccc4c3CCN2C(=O)Cc2cccs2)cc1 (stereo not drawn),-69
Oc1ccc(Cl)cc1C1=NC2(CCNCC2)NC(c2ccccc2O)C1 (stereo not drawn),-102*
CC(=O)Nc1cccc2nc(CN3CCCC(C(=O)c4cccc5ccccc45)C3)ccc12 (stereo not drawn),21
CCC(=O)N1CCc2c([nH]c3ccccc23)C12C(=O)N(C)c1ccc(Br)cc12 (stereo not drawn),109
SMILES,Tg IFNy HTS
Cc1cnc(N2CCc3nc(N4CCCC4)nc(N(C)C)c3CC2)nc1,-7
CN(C)CCCN1c2ccccc2Sc2ccc(C(F)(F)F)cc21,-89*!
COCCN1C2(CCN(Cc3nccs3)C2)c2ccccc2S1(=O)=O (stereo not drawn),3
O=C(Nc1ccc2c3c(cccc13)CC2)c1nc(-n2cnnc2)n[nH]1,-80*
Nc1nccc2c1ncn2[C@@H]1O[C@H](CO)C(O)C1O (stereo partly drawn),-3
CCOc1cc2c(cc1OCC)C(c1ccccc1)N(c1ccc(C(=O)O)cc1)C(=O)C2 (stereo not drawn),-16
CSc1cccc(NC(=O)CN2CCC3(CC2)N=C(c2ccc(F)cc2)C(=O)N3)c1,11
CN(C)CCC=C1c2ccccc2C=Cc2ccccc21,-26
CN(C)C(=O)[C@@]12CCCN(C(=O)Nc3ccccc3)C[C@@H]1CN(c1ccccn1)C2,-5
Cc1oc(-c2ccccc2)nc1Cn1nnc(-c2nc(-c3ccc(Br)cc3)no2)c1C,-38
Cc1cc(C)nc(SCc2ccc(C(=O)Nc3nccs3)cc2)n1,-88*
Cc1ccc(NC(=O)N2CCC(c3nc(C(=O)N4CCCC4)c(C)o3)CC2)c(C)c1,-77*
CN(C)CCNC(=O)C1Cn2ccnc2C2(CCN(Cc3nccs3)CC2)O1 (stereo not drawn),2
O=C(Nc1ccccc1)Nc1ccc(-n2ccc(C(F)(F)F)n2)cc1,-81*
CN(CCNC(=O)Cn1c(=O)oc2ccc(Cl)cc21)c1ccccc1,-3
Cc1ccc2oc(=O)n(CCC(=O)N3CCN4CCNC(=O)C4C3)c2c1 (stereo not drawn),-38
Cc1nc(-c2ccc(Cl)cc2)sc1CCNC(=O)c1ccc(F)cc1,-47
CCOc1ccc(-c2nc(CSc3nc4c(=O)[nH]cnc4n3-c3ccccc3)c(C)o2)cc1OC,-22
CC12CCC3c4ccc(OC(=O)c5ccccc5)cc4CCC3C1CCC2O (stereo not drawn),-53
CCN(CC)CCCNC(=O)c1ccc2ccc(N3CCC(C)CC3)n2c1,-46
Cc1ccc(S(=O)(=O)Nc2ccc(-c3nc(-c4ccc(C)cc4C)co3)cc2)cc1,-48
CO[C@H]1CC(O[C@@H]2/C(C)=C/C[C@@H]3C[C@@H](C[C@]4(C=C[C@H](C)[C@@H](C5CCCCC5)O4)O3)OC(=O)[C@@H]3C=C(C)[C@@H](O)[C@H]4OC/C(=C\C=C\[C@@H]2C)[C@]43O)O[C@@H](C)C1O[C@H]1C[C@H](OC)[C@@H](O)[C@H](C)O1 (stereo partly drawn),-73*

# High-throughput results deposited in PubChem by Broad Institute.
